The text below walks through data of PubChem BioAssay (NCI).

Compounds without any hit were thinned out: in the full panel of roughly 83,000, 20% have a hit.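 Cells were grown in 96-well plates and exposed to the test compound at a single concentration for 48 hours; results are reported as percent growth, with values below 10 considered active.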 A number with no mark means an inactive call. Activity calls are given as the source filed them.

The experiment has as its system MDA-MB-468 breast. Put plainly: NCI-60 one-dose screen, 48 h (100 = growth as untreated, 0 = no growth, -100 = all killed). The conditions noted are these: 10 µM unless noted.
As to `NC(=S)NNC1CCCCC1`, the growth is 99%.

With `CNC(=O)c1cnc(C)nc1-c1cc(C(C)(C)C)c(O)c(C(C)(C)C)c1`, the growth was 97.4%. For `CN1CCN(Cc2ccc(/C=N/Nc3ccnc4cc(Cl)ccc34)cc2)CC1` the value was 77.1%. For `Cc1ccc(-c2nn(-c3ccccc3)cc2/C=C/C(=O)c2ccc(NC(=O)CCCCCCC(=O)NO)cc2)cc1` the value was 70.9%; for `Cc1cccc(/C=N/n2c(-c3ccc(Cl)cc3)nc3c(Br)cc(Br)cc3c2=O)c1`, 46.7%; for `N#Cc1c(N)n2c(nc1=Nc1ccc(Cl)cc1)sc1cc(Cl)ccc12`, 22.5%. For `COc1cc2c3c(c4c5ccccc5[nH]c4c2c(OC)c1OC)C(=O)N(O)C3=O` the value was 32.7%. Consider `COc1cc2c(cc1OC)C(=O)C(Br)CC2` (stereo not drawn), for which the growth was 24.7%. To `CCN(CC)c1ccc2nc3c4ccccc4c(=NC(=O)c4ccccc4-c4c5ccc(N(CC)CC)cc5[o+]c5cc(N(CC)CC)ccc45)cc-3oc2c1` belongs -59.2% (active). To `C#C[C@@]1(O)[C@@H](CO)O[C@@H](n2cc(Cl)c3c(N)ncnc32)[C@@H]1O` belongs -49% (active); to `Oc1[nH]c2ccc(Cl)cc2c1/C=c1/ccc2c(c1)N=C(c1ccc(F)cc1)N=2`, 9.65% (active); to `O=C(Nc1cccc(C(F)(F)F)c1)c1cc(-c2ccc(F)cc2F)ccc1O`, -5% (active). For `COC12C=C/C(=C(/C(=O)OCc3ccncn3)C(=O)CCCCCCCCC3(OC)C=C/C(=C(/C(=O)OCc4ccncn4)C(=O)CCCCCCCC1)O3)O2` the value was -45.5% (active).
